Screening data as filed in PubChem.
Many of the other results were omitted from the sample, so hits are more common in it than they were.
Autofluor counter: counter-screen for toxin protease inhibitors: compound fluorescence; fluorescence intensity (test concentration not listed); compound autofluorescence counterscreen, microsphere flow cytometry; hits give high values; AID 624483; 3.1% of 360,000 active; in the data active = fluorescence intensity above about 16000; inconclusive = no clear call, values can overlap the other calls
Anthrax LF prot: blocks Bacillus anthracis lethal factor protease; P15917; inhibition, % at 10 µM; 0.12% of 360,000 active; AID 588501; multiplex microsphere protease cleavage assay, LF
Target sequence (P15917 whole entry, looked up): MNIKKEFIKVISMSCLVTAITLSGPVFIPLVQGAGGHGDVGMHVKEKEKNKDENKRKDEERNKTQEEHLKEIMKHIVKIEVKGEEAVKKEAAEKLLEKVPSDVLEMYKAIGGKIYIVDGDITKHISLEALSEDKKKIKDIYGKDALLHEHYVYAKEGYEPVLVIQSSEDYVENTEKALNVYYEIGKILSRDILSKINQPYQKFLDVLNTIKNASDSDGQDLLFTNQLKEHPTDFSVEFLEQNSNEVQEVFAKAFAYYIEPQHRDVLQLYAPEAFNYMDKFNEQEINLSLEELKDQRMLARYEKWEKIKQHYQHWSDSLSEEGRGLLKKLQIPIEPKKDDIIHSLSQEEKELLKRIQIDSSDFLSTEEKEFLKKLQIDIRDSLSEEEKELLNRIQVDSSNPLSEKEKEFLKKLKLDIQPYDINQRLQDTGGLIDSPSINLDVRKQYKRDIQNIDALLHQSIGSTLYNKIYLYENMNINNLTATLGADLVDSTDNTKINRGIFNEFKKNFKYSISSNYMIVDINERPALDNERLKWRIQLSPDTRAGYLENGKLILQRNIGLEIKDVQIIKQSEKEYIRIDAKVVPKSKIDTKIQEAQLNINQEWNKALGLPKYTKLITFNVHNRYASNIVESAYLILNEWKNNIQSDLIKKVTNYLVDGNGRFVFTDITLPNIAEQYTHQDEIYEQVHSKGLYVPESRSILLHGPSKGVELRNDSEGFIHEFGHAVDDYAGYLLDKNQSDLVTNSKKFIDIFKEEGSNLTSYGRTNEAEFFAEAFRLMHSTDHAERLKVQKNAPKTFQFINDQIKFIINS
TcdB GH inh: TcdB glycohydrolase inhibition | TcdB glycohydrolase enzymatic assay, plate reader | inhibition, % at 9.99 µM | P18177 | 0.24% of 350,000 active; in the data active = inhibition above about 10%
BoNT-F LC inh: blocks Botulinum neurotoxin F light chain protease; inhibition, % at 10 µM; Multiplex microsphere protease cleavage assay, flow cytometry; 0.22% of 360,000 active; in the data active = inhibition above about 35%, passing the limit was not always enough; inconclusive = no clear call, values can overlap the other calls
BoNT-A LC inh2: blocks Botulinum neurotoxin A light chain protease. 0.17% of 360,000 active. multiplex microsphere protease substrate cleavage, flow cytometry. inhibition, % at 10 µM
Hits are given with their value. Cut-off read from the data, not from the text of the source, unless noted: active = inhibition above about 30%; inconclusive = no clear call, values can overlap the other calls; inactive = below that.

What do the screens show for `O=C(c1cc2c(=O)n3ccccc3nc2s1)N1CCOCC1`?
Autofluor counter: 21556; Anthrax LF prot: inactive; BoNT-F LC inh: inactive; BoNT-A LC inh2: inactive

What do the screens show for `Cc1cc(NC(=O)c2c(F)cccc2F)n(-c2nc3ccccc3[nH]2)n1`?
Autofluor counter: 16824; Anthrax LF prot: inactive; BoNT-F LC inh: inactive; BoNT-A LC inh2: inactive

How did COc1ccc(-c2nn(-c3ccccc3)cc2/C=C2/SC(=S)N(CCC(=O)O)C2=O)cc1 do in these assays?
Autofluor counter: inactive; Anthrax LF prot: inactive; TcdB GH inh: inactive; BoNT-F LC inh: inactive; BoNT-A LC inh2: inactive

How did C[C@@H]1CN([C@H](C)CO)C(=O)c2cc(/C=C/c3ccccc3)cnc2O[C@H]1CN(C)Cc1ccncc1 do in these assays?
TcdB GH inh: inactive

What do the screens show for `CC(C)NC(=O)Nc1ccc2c(c1)C(=O)N([C@@H](C)CO)C[C@@H](C)[C@@H](CN(C)C(=O)Cc1ccccc1)OCCCC[C@@H](C)O2`?
TcdB GH inh: inactive

Results for Cc1ccc(S(=O)(=O)Nc2cccc3c2O[C@@H](CN(C)C(=O)NC(C)C)[C@H](C)CN([C@H](C)CO)C3=O)cc1 ?
TcdB GH inh: inactive

Results for CCOc1ccc(N=c2oc3cc(O)ccc3cc2C(=O)NCC2CCCO2)cc1 (stereo unspecified) ?
Autofluor counter: inactive; Anthrax LF prot: inactive; TcdB GH inh: inactive; BoNT-F LC inh: inactive; BoNT-A LC inh2: inactive

How did CCN(c1ccc(N=Cc2c(O)n(Cc3ccc(OC)cc3)c(=O)c3ccccc23)cc1)C(C)C do in these assays?
Autofluor counter: 55670; Anthrax LF prot: inactive; TcdB GH inh: inactive; BoNT-F LC inh: 52; BoNT-A LC inh2: 37

How did Cc1ccc(CN2C(=O)CCC2C(=O)NCc2cccnc2)cc1 (stereo unspecified) do in these assays?
Autofluor counter: 21210; Anthrax LF prot: inactive; BoNT-F LC inh: inactive; BoNT-A LC inh2: inactive

What do the screens show for `O=C(c1ccccc1F)N1CC2(C1)[C@H](c1ccccc1)[C@@H](CO)N2CC1CC1`?
TcdB GH inh: inactive

Results for CCC(C)[C@H](NC(=O)NCc1ccco1)C(=O)OC (stereo partly specified) ?
Autofluor counter: inactive; Anthrax LF prot: inactive; TcdB GH inh: inactive; BoNT-F LC inh: inconclusive; BoNT-A LC inh2: inactive

Results for CO[C@H]1CN(C)C(=O)c2cc(NC(=O)C3CC3)ccc2OC[C@@H](C)N(C(=O)c2ccccc2)C[C@@H]1C ?
TcdB GH inh: inactive

Results for CC(=O)N(C)C[C@@H]1Oc2cc(-c3ccc(C)cc3)ccc2S(=O)(=O)N([C@H](C)CO)C[C@@H]1C ?
TcdB GH inh: inactive

How did COCCCn1c(Cc2ccccc2)nnc1SCC(=O)N1CCCCC1 do in these assays?
Autofluor counter: 22748; Anthrax LF prot: inactive; BoNT-F LC inh: inactive; BoNT-A LC inh2: inactive

How did CCN(CC)S(=O)(=O)c1cc(NC(=O)C(=O)c2c(-c3ccccc3)cc3ccccn23)ccc1C do in these assays?
Autofluor counter: 25900; Anthrax LF prot: inactive; BoNT-F LC inh: inactive; BoNT-A LC inh2: inactive

Results for O=S(=O)(c1ccc(OC(F)(F)F)cc1)N1CCC(O)(c2cccc(C(F)(F)F)c2)CC1 ?
Autofluor counter: inactive; Anthrax LF prot: inactive; TcdB GH inh: inactive; BoNT-F LC inh: inactive; BoNT-A LC inh2: inactive

Results for CCOC(=O)/C(=C/C1=CC(=C/N(C)C)/C(=O)O1)C(C)=O ?
Autofluor counter: inactive; Anthrax LF prot: inactive; TcdB GH inh: inactive; BoNT-F LC inh: 36; BoNT-A LC inh2: inactive

How did CCCCNC(=O)C1CCN(S(=O)(=O)N2CCOCC2)CC1 do in these assays?
Autofluor counter: inactive; Anthrax LF prot: inactive; TcdB GH inh: 10; BoNT-F LC inh: inactive; BoNT-A LC inh2: inactive

What do the screens show for `CN(C)C(=O)CSc1nnc([C@@H](N)Cc2ccccc2)o1`?
Autofluor counter: 22809; Anthrax LF prot: inactive; BoNT-F LC inh: inactive; BoNT-A LC inh2: inactive

Results for CC1(C)CC(=O)C2=C(C1)c1c(ccc3ccccc13)NC2c1ccco1 (stereo unspecified) ?
Autofluor counter: inactive; Anthrax LF prot: inactive; TcdB GH inh: inactive; BoNT-F LC inh: inactive; BoNT-A LC inh2: inactive

How did CCCNC(=O)Cc1ccsc1 do in these assays?
Autofluor counter: 21829; Anthrax LF prot: inactive; BoNT-F LC inh: inactive; BoNT-A LC inh2: inactive

What do the screens show for `C[C@@H]1CN([C@H](C)CO)C(=O)c2cc(-c3cccc(C#N)c3)cnc2O[C@H]1CN(C)C(=O)C1CC1`?
TcdB GH inh: inactive

Results for O=[N+]([O-])c1ccc(Cl)c(/C=N/N2CCN(Cc3ccccc3)CC2)c1 ?
Autofluor counter: 21691; Anthrax LF prot: inactive; BoNT-F LC inh: inactive; BoNT-A LC inh2: inactive

Results for CCCCSC1=NN1c1nc(N)nc(C)c1CC ?
Autofluor counter: 22245; Anthrax LF prot: inactive; BoNT-F LC inh: inactive; BoNT-A LC inh2: inactive

How did CCOc1ccc2nc(NC(=O)C3(C)CC3(Br)Br)sc2c1 (stereo unspecified) do in these assays?
Autofluor counter: inactive; Anthrax LF prot: 36.1; TcdB GH inh: inactive; BoNT-F LC inh: inconclusive; BoNT-A LC inh2: inactive

How did CN(C)CC(=O)N1CC(=O)N2[C@@H](CO)[C@H](c3ccc(/C=C/c4ccccc4)cc3)[C@@H]2C1 do in these assays?
TcdB GH inh: inactive

What do the screens show for `C[C@H]1CN([C@@H](C)CO)C(=O)c2cc(NC(=O)Nc3ccc(C(F)(F)F)cc3)ccc2O[C@@H]1CN(C)C`?
TcdB GH inh: inactive

How did CCCCn1c(-c2cccc3ccccc23)nc2cc3[nH]c(=O)c(C(C)C)nc3cc21 do in these assays?
Autofluor counter: inactive; Anthrax LF prot: inactive; TcdB GH inh: inactive; BoNT-F LC inh: inactive; BoNT-A LC inh2: inactive

Results for CCNC(=O)C[C@H]1CC[C@H]2[C@H](COc3ccc(NC(=O)c4ccc(F)c(F)c4)cc3C(=O)N2C)O1 ?
TcdB GH inh: inactive

What do the screens show for `CCc1nnc(NC(=O)CSc2nnc3ncccn23)s1`?
Autofluor counter: 20884; Anthrax LF prot: inactive; TcdB GH inh: inactive; BoNT-F LC inh: inactive; BoNT-A LC inh2: inconclusive

What do the screens show for `Cc1cc(S(=O)(=O)NCc2ccccc2)ccc1OCC(=O)NCc1ccccn1`?
Autofluor counter: inactive; Anthrax LF prot: inactive; TcdB GH inh: inactive; BoNT-F LC inh: inactive; BoNT-A LC inh2: inactive

How did COc1ccc(Cl)cc1NC(=S)NCc1ccco1 do in these assays?
Autofluor counter: 23985; Anthrax LF prot: inactive; BoNT-F LC inh: inactive; BoNT-A LC inh2: inactive

What do the screens show for `CCOc1ccccc1N=c1oc2cc(O)ccc2cc1C(=O)NCC1CCCO1` (stereo unspecified)?
Autofluor counter: 16487; Anthrax LF prot: inactive; TcdB GH inh: inactive; BoNT-F LC inh: inactive; BoNT-A LC inh2: inactive

What do the screens show for `O=[N+]([O-])/C=C\c1ccc(N2CCCC2)c(F)c1`?
Autofluor counter: inactive; Anthrax LF prot: 32; BoNT-F LC inh: inactive; BoNT-A LC inh2: 60

How did CCOC(=O)C1=C(C)NC2=C(C(=O)CC(C)(C)C2)C1c1cccc(C)n1 (stereo unspecified) do in these assays?
Autofluor counter: 20812; Anthrax LF prot: inactive; BoNT-F LC inh: inactive; BoNT-A LC inh2: inactive

How did Cc1[nH]n(-c2ccccc2)c(=O)c1C1(C(F)(F)F)C(=O)N(c2ccccc2)C2=C1C(=O)CC(C)(C)C2 (stereo unspecified) do in these assays?
Autofluor counter: 23155; Anthrax LF prot: inactive; BoNT-F LC inh: inactive; BoNT-A LC inh2: inconclusive
